The source of these data is PubChem BioAssay (NCI).

About 79,000 compounds went through this panel and 15% of them were active in at least one assay; those are over-represented in the sample as a whole. A number with no mark means an inactive call. Active and inactive are the calls of the source. Rule as the data show it: active = growth inhibition above about 70%; inactive = the rest.

A short description of test [1]: NCI Yeast Anticancer Drug Screen. Data for the rad50 strain (AID 155).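 Also: 0% = growth of vehicle-only cultures of the same strain.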 As to conditions: S. cerevisiae rad50 strain growth inhibition, active compounds read high. The essentials:
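Inhibition values express reduced yeast growth in compound-treated cultures relative to vehicle-treated controls.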

Test [2] in a line: NCI Yeast Anticancer Drug Screen. Data for the mec2-1 strain (AID 157). As to conditions: S. cerevisiae mec2-1 strain, active compounds read high. The essentials: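 Mutant yeast (mec2-1) grown with compound; growth inhibition relative to vehicle control reported.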
Test [3] in a line: NCI Yeast Anticancer Drug Screen. Data for the sgs1 mgt1 strain (AID 161).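 Also: 0% = growth of cultures given vehicle only.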 To be noted: S. cerevisiae sgs1 mgt1 strain, active compounds read high. In a few lines: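 Yeast cells carrying a defined DNA-repair defect were exposed to test compounds. Growth inhibition was measured relative to vehicle-treated controls.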
Test [4] is described as follows: NCI Yeast Anticancer Drug Screen. Data for the cln2 rad14 strain (AID 165).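 Also: 0% = growth equal to vehicle treated cultures.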 To be noted: S. cerevisiae cln2 rad14 strain, active compounds read high. The essentials:
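Readout is yeast growth inhibition versus vehicle-treated controls, using a strain with cln2 and rad14 alterations exposed to compound.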

A short description of test [5]: NCI Yeast Anticancer Drug Screen. Data for the bub3 strain (AID 167). As to conditions: S. cerevisiae bub3 mutant strain, active compounds read high. In a few lines:
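Steps: expose the mutant yeast strain to compound; grow alongside vehicle-treated cultures; measure growth; express inhibition against the vehicle cultures.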

Test [6] is described as follows: NCI Yeast Anticancer Drug Screen. Data for the mlh1 rad18 strain (AID 175). As to conditions: S. cerevisiae mlh1 rad18 strain growth inhibition, active compounds read high. In a few lines:
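Genetically defined yeast (DNA repair-deficient) exposed to compounds; growth inhibition determined relative to vehicle.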

Where [7] appears, read: at 5.0 µM (retest, dose inferred, filed as 0.5).
Setting [8] is: at 50.0 µM (retest, dose inferred, filed as 5.0).

Consider `O=C(Nc1cccc2ccccc12)OCCCCCCl`, for which the growth inhibition in test [1] (setting [7]) is -2%; in test [1] (setting [8]) it was 97% (active); in test [1] (at 50.0 µM), 97% (active); in test [2] (setting [7]), -2%; in test [2] (setting [8]) it was 96% (active); in test [2] (at 50.0 µM) it was 97% (active). The growth inhibition in test [3] (setting [7]) was 1%; in test [3] (setting [8]), 98% (active); in test [3] (at 50.0 µM), 97.1% (active); in test [4] (setting [7]), -6%; in test [4] (setting [8]), 95% (active); in test [4] (at 50.0 µM), 95.5% (active). Also, the growth inhibition in test [5] (setting [7]) is -5%; in test [5] (setting [8]), 93% (active); in test [5] (at 50.0 µM), 97.2% (active); in test [6] (setting [7]), -16%; in test [6] (setting [8]), 93% (active); in test [6] (at 50.0 µM) it was 97.4% (active).
In the case of `CCCC(=O)NCCNC(=O)CCC`, the growth inhibition was -154% in test [1] (setting [7]); -159% in test [1] (setting [8]); 4.35% in test [1] (at 50.0 µM); -48% in test [2] (setting [7]); -54% in test [2] (setting [8]); 7.75% in test [2] (at 50.0 µM). Further, the growth inhibition in test [3] (setting [7]) was -61%; in test [3] (setting [8]), -62%; in test [3] (at 50.0 µM), 1.75%; in test [4] (setting [7]) it was -50%; in test [4] (setting [8]), -62%; in test [4] (at 50.0 µM) it was 45.8%. Also, the growth inhibition was -69% in test [5] (setting [7]); -82% in test [5] (setting [8]); -3.15% in test [5] (at 50.0 µM); -139% in test [6] (setting [7]); -117% in test [6] (setting [8]); 10.1% in test [6] (at 50.0 µM).
`COc1cc(C2CC(C)(OC)Oc3cc4c(cc32)OCO4)cc(OC)c1O` (configuration not stated): the growth inhibition in test [1] (setting [7]) was 1%; in test [1] (setting [8]) it was 55%; in test [1] (at 50.0 µM), 14.9%; in test [2] (setting [7]) it was 2%; in test [2] (setting [8]) it was 16%; in test [2] (at 50.0 µM), -5.5%. The growth inhibition in test [3] (setting [7]) is -3%; in test [3] (setting [8]), 50%; in test [3] (at 50.0 µM), 28.8%; in test [4] (setting [7]) it was 12%; in test [4] (setting [8]), 37%; in test [4] (at 50.0 µM), 4.55%. Also, the growth inhibition was 10% in test [5] (setting [7]); 55% in test [5] (setting [8]); -2.1% in test [5] (at 50.0 µM); 0% in test [6] (setting [7]); 63% in test [6] (setting [8]); 31.2% in test [6] (at 50.0 µM).
Take `CC(=O)N(C1=C(Cl)C(=O)c2ccccc2C1=O)c1ccc([N+](=O)[O-])cc1`: the growth inhibition in test [1] (setting [7]) is 98% (active); in test [1] (setting [8]), 98% (active); in test [1] (at 50.0 µM), 99.2% (active); in test [2] (setting [7]), 99% (active); in test [2] (setting [8]), 99% (active); in test [2] (at 50.0 µM), 99.2% (active). Moreover, the growth inhibition was 98% (active) in test [3] (setting [7]); 100% (active) in test [3] (setting [8]); 99.5% (active) in test [3] (at 50.0 µM); 96% (active) in test [4] (setting [7]); 97% (active) in test [4] (setting [8]); 99.5% (active) in test [4] (at 50.0 µM). For the same molecule, the growth inhibition is 99% (active) in test [5] (setting [7]); 98% (active) in test [5] (setting [8]); 98.6% (active) in test [5] (at 50.0 µM); 98% (active) in test [6] (setting [7]); 99% (active) in test [6] (setting [8]); 99% (active) in test [6] (at 50.0 µM).
With `CCCCCCCCCc1cc(O)c(O)cc1CCCCCCCCC`, the growth inhibition was -8% in test [1] (setting [7]); 80% (active) in test [1] (setting [8]); 22.4% in test [1] (at 50.0 µM); -13% in test [2] (setting [7]); 68% in test [2] (setting [8]); 25.2% in test [2] (at 50.0 µM). Also, the growth inhibition in test [3] (setting [7]) is -7%; in test [3] (setting [8]), 42%; in test [3] (at 50.0 µM) it was 42.9%; in test [4] (setting [7]), -23%; in test [4] (setting [8]), 86% (active); in test [4] (at 50.0 µM) it was 54.1%. The growth inhibition in test [5] (setting [7]) was -12%; in test [5] (setting [8]) it was 79% (active); in test [5] (at 50.0 µM) it was 22.4%; in test [6] (setting [7]), -2%; in test [6] (setting [8]), 66%; in test [6] (at 50.0 µM), 1.65%.
As for `O=C(/C=C(/Nc1ccccc1)C(=O)c1ccccc1)c1ccccc1`, the growth inhibition in test [1] (setting [7]) is 3%; in test [1] (setting [8]), 77% (active); in test [1] (at 50.0 µM), 30.6%; in test [2] (setting [7]) it was 9%; in test [2] (setting [8]), 96% (active); in test [2] (at 50.0 µM), 37.2%. The growth inhibition is 8% in test [3] (setting [7]); 90% (active) in test [3] (setting [8]); 68.8% in test [3] (at 50.0 µM); 0% in test [4] (setting [7]); 39% in test [4] (setting [8]); -5.1% in test [4] (at 50.0 µM). Further, the growth inhibition in test [5] (setting [7]) was 13%; in test [5] (setting [8]), 33%; in test [5] (at 50.0 µM), 74% (active); in test [6] (setting [7]) it was 6%; in test [6] (setting [8]) it was 91% (active); in test [6] (at 50.0 µM), 37.7%.
With `C=CCCCCO/N=C/c1c2c(O)c3c(O)c(C)c4c(c3c1O)C(=O)C(C)(O/C=C/C(OC)C(C)C(OC(C)=O)C(C)C(O)C(C)C(O)C(C)/C=C/C=C(\C)C(=O)N2)O4` (configuration not stated), the growth inhibition in test [1] (setting [7]) was 44%; in test [1] (setting [8]) it was 89% (active); in test [1] (at 50.0 µM), 86.4% (active); in test [2] (setting [7]), 44%; in test [2] (setting [8]), 91% (active); in test [2] (at 50.0 µM), 91.8% (active). The growth inhibition in test [3] (setting [7]) was 33%; in test [3] (setting [8]) it was 87% (active); in test [3] (at 50.0 µM), 66.8%; in test [4] (setting [7]), 67%; in test [4] (setting [8]) it was 91% (active); in test [4] (at 50.0 µM), 88.3% (active). Moreover, the growth inhibition in test [5] (setting [7]) was 49%; in test [5] (setting [8]), 93% (active); in test [5] (at 50.0 µM), 79.9% (active); in test [6] (setting [7]) it was 34%; in test [6] (setting [8]), 89% (active); in test [6] (at 50.0 µM), 85.3% (active).
In the case of `c1ccc(C2=NC(=c3ccc(=C4N=C(c5ccccc5)C(c5ccccc5)=N4)cc3)N=C2c2ccccc2)cc1`, the growth inhibition is 3% in test [1] (setting [7]); 44% in test [1] (setting [8]); 86.6% (active) in test [1] (at 50.0 µM); 3% in test [2] (setting [7]); 17% in test [2] (setting [8]); 65.6% in test [2] (at 50.0 µM). Also, the growth inhibition in test [3] (setting [7]) is -2%; in test [3] (setting [8]), 48%; in test [3] (at 50.0 µM), 59.9%; in test [4] (setting [7]) it was 7%; in test [4] (setting [8]), 5%; in test [4] (at 50.0 µM) it was 29.6%. Also, the growth inhibition in test [5] (setting [7]) is 3%; in test [5] (setting [8]) it was 8%; in test [5] (at 50.0 µM) it was 51.3%; in test [6] (setting [7]), 1%; in test [6] (setting [8]), 19%; in test [6] (at 50.0 µM), 93.7% (active).
Turning to `O=C(c1ccccc1)C1N=NCC1c1ccc([N+](=O)[O-])cc1` (configuration not stated), the growth inhibition in test [1] (setting [7]) was 2%; in test [1] (setting [8]), -21%; in test [1] (at 50.0 µM), -3.65%; in test [2] (setting [7]) it was 11%; in test [2] (setting [8]), 9%; in test [2] (at 50.0 µM), 10.1%. The growth inhibition is 1% in test [3] (setting [7]); 47% in test [3] (setting [8]); 18.2% in test [3] (at 50.0 µM); 5% in test [4] (setting [7]); -4% in test [4] (setting [8]); -4.4% in test [4] (at 50.0 µM). Also, the growth inhibition was -5% in test [5] (setting [7]); 5% in test [5] (setting [8]); 84.2% (active) in test [5] (at 50.0 µM); 0% in test [6] (setting [7]); -4% in test [6] (setting [8]); 40.6% in test [6] (at 50.0 µM).
